Laboratory results as given in ChEMBL document CHEMBL3988442, “University of Dundee, Small-Polar-MMV Screening Library” (2021).
Out of some 48,000 compounds screened, about 13,000 (27%) showed an effect of 50% or more. The list shows a part of the results.

These molecules were tested on Wolbachia pipientis (assay: Anti-Wolbachia Cell-Based Screen). Details: 5 µM.
Type: functional
Set-up: scale not given: in the data most compounds retested in dose-response had high values

| SMILES | Percent Effect |
| --- | --- |
| CN(C)C1Cc2ccccc2N(S(=O)(=O)c2ccc(C#N)cc2)C1 (stereo not drawn) | -15.49% |
| CC(C)NC(=O)CN(C)C(=O)c1csc(Cc2ccccc2F)n1 | 122.3% |
| Cc1cc2c(=O)n3c(nc2s1)CCN(Cc1cnn(C)c1C)CC3.Cl | -7.845% |
| O=C(C1CCS(=O)(=O)C1)N1CCC(=Cc2cccc(F)c2)CC1 (stereo not drawn) | 0.7274% |
| CC(C)CN1CCCC1c1ccc(C(=O)Nc2cccnc2)s1 (stereo not drawn) | 20.92% |
| Cn1c(=O)cc(C(=O)NC(Cc2ccsc2)c2cccnc2)[nH]c1=O (stereo not drawn) | 175.1% |
| OC1(CN2CCCC2)CCCN(Cc2c[nH]c(CC3CCCC3)n2)C1 (stereo not drawn) | -7.473% |
| CC(C)C(NC(=O)c1ccc(Cl)cc1Cl)C(=O)Nc1ccn(C)n1 (stereo not drawn) | -7.418% |
| CCSc1ncc(-c2cc(C3CCC3)nc(N)c2C#N)cn1 | 87.05% |
| CCCN1CCCn2nc(CNC(=O)CC3CCS(=O)(=O)C3)cc2C1 (stereo not drawn) | -3.917% |
| Cn1ncc2c(=O)[nH]c(CN3CCC(Cc4ccccc4)CC3)nc21 | -8.773% |
| CCN(Cc1ccc2c(c1)OCO2)C(=O)c1ccc(C)[nH]c1=O | -8.548% |
| CN(Cc1ccsc1)C(=O)C1CCC(=O)N(Cc2ccccn2)C1 (stereo not drawn) | 0.2635% |
| CC/N=c1\nc(NCC)nc2n1C(O)(Nc1cc(Cl)ccc1Cl)CS2 (stereo not drawn) | 112.8% |
| CCC(=O)N1CCC2(CC1)CC(Oc1ccccc1)CO2 (stereo not drawn) | -6.284% |
| Cc1ccc(C)c(-n2cc(CN3CC[C@@H](O)C3)c(-c3ccccc3)n2)c1 | 7.715% |
| COCC(=O)N1CCC(c2cc(C(F)(F)F)n3ccnc3n2)CC1 | -3.76% |
| O=C1NC(C(=O)NCc2cccnc2Oc2ccc(F)c(F)c2)CO1 (stereo not drawn) | 103.5% |
| O=C(O)c1ccccc1C1CCN(Cc2ccc(-c3cc[nH]n3)o2)C1 (stereo not drawn) | 111.1% |
| COc1ccc(-c2cc(-c3nc(CN4CCN(C)CC4)no3)[nH]n2)cc1 | -0.5802% |
| COc1cc(C(=O)N2CCC(O)(CN3CCOCC3)C(C)(C)C2)ccn1 (stereo not drawn) | 1.548% |
| COc1ccc2c(c1)CN(C)C(=O)CCN2CC(O)C(F)(F)F (stereo not drawn) | 104.6% |

| SMILES | Percent Effect |
| --- | --- |
| CC(C(N)=O)N(C)CCCc1cc(-c2ccccc2)no1 (stereo not drawn) | -1.184% |
| CN(C)[C@@H]1CN(C(=O)CCc2ccccc2)[C@@H]2CCCO[C@H]12.O=C(O)C(F)(F)F | 98.44% |
| COc1cc(C(=O)N2CCCC(CNS(C)(=O)=O)C2)cc(OC)c1C (stereo not drawn) | 0.06204% |
| Cc1ccoc1C(=O)NC(CC(C)C)C(=O)N1CCC(CO)CC1 (stereo not drawn) | -14.58% |
| Cc1cc(C(F)(F)F)nc(CNC(=O)CCC2CCCN(C)C2)n1 (stereo not drawn) | 9.588% |
| Cc1ccsc1C(=O)NCC1COCc2c(C)nnn2C1 (stereo not drawn) | -4.017% |
| COc1cc(C)nc(N2CCN(C(=O)CCc3cscn3)CC2)n1 | -12.29% |
| CC(CCc1ccccc1)NC(=O)Nc1cnn(CC(N)=O)c1 (stereo not drawn) | -0.3012% |
| O=C(NC1CC1)N1CCC2(CC1)CC(N1CCOCC1)c1ccccc12.O=C(O)C(F)(F)F (stereo not drawn) | 2.797% |
| CN(C)c1cncc(C2CCN(CC(N)=O)CC2)n1 | 103% |
| O=C1CC[C@@H](C(=O)N2CCC(Cn3cc(C4CCCCC4)nn3)CC2)N1 | -19.31% |
| c1csc(-c2noc(CN3CCc4cncnc4C3)n2)c1 | 93.12% |
| CC(=O)N1CCCn2nc(CNc3cc(C)ncn3)cc2C1 | 18.58% |
| O=C(O)C(F)(F)F.O=C([C@H]1CC[C@@H]2[C@@H](CCN2Cc2ccc(F)cc2)O1)N1CCCO1 | -3.999% |
| CC1(C(=O)NCCc2ccc(F)cc2)CCOCC1 | 104.4% |
| CC(C(=O)NC1CCCCC1)N1CCc2[nH]nc(C(F)(F)F)c2C1 (stereo not drawn) | -5.733% |
| COc1ccc(C(O)CN2CC(n3cc(C)cn3)C2)cc1 (stereo not drawn) | -26.31% |
| CC(=O)NCC1CCCN(C(=O)Cc2c(C)noc2C)C1 (stereo not drawn) | 118.6% |
| O=C(CNc1ccc(OC2CCOC2)cc1)NCc1cccs1 (stereo not drawn) | 90.04% |
| O=C(C1CCC2(CCN(CC3CCOCC3)CC2)O1)N1CCCCO1.O=C(O)C(F)(F)F (stereo not drawn) | -16.72% |
| O=S(=O)(c1ccccc1F)N1CCC(Oc2cccnn2)CC1 | -7.526% |
| CCN(CC)c1ccc2ccc(C(=O)N(C)C)cn12 | -16.77% |

| SMILES | Percent Effect |
| --- | --- |
| CC1CCN(S(=O)(=O)c2cccn(CC(=O)N3CCOCC3)c2=O)CC1 | 5.887% |
| Cc1cccnc1CNc1ccc(C(=O)N2CCc3ccccc32)cn1 | 0% |
| O=C(c1cncs1)N1CCC(Cc2cnc3[nH]ccc3c2)CC1 | 101.1% |
| CCNC(=O)N1CC2=CC(C)(C)COc3ccc(OC)c(c32)C1 | 61.47% |
| N#Cc1ccccc1N1CCN(CCC(=O)N2CCOCC2)CC1 | 8.66% |
| Cl.O=C(c1ccnc(C2CCNCC2)c1)N1CCCC1 | 87.63% |
| CCn1nc(C)c(CCn2ccnc2-c2cc3n(n2)CCCNC3)c1C | -7.012% |
| O=C(NCc1cccc(-n2cncn2)c1)NCC(C1CC1)C1CC1 | -15.59% |
| COCC(=O)NCc1cc(=O)n2c(n1)CN(Cc1ccco1)CCC2 | 106.6% |
| CC(C(=O)N1CCOCC1)n1nc(-c2cccs2)cc(N)c1=O (stereo not drawn) | 87.73% |
| Cc1ccc(CN2CC[C@H]3[C@H]2CCN3S(=O)(=O)C2CC2)s1.O=C(O)C(F)(F)F | -4.175% |
| Cc1cc(C)c(Cn2cncn2)cc1CN1CCC(CN)C1 (stereo not drawn) | -0.9295% |
| CCN(CC)c1ccc2ccc(C(=O)NC3CC3)cn12 | -16.69% |
| Cc1ccc(-c2ccc(C(=O)NCC(N)=O)c(F)c2)cc1 | -9.702% |
| CN1C(=O)C(c2ccccc2)CC12CCN(CCN1CCCC1=O)CC2 (stereo not drawn) | -2.19% |
| CCS(=O)(=O)CCCN1CCSCC1c1ccc(Cl)cc1 (stereo not drawn) | 4.065% |
| c1cc(CNc2ncc(-c3cnccn3)c(C3CC3)n2)ccn1 | 244.3% |
| CC(C)n1cccc1C(=O)N1CC[C@@H](NC(=O)c2ccccn2)[C@H](O)C1 | 9.129% |
| Fc1cccc(-c2nc(CN3CCOC(Cn4cncn4)C3)co2)c1 (stereo not drawn) | -2.254% |
| COCCOCCNc1cncc(Br)c1 | -4.495% |
| CCC(C)N(C)S(=O)(=O)c1ccc(CCNC(C)=O)s1 (stereo not drawn) | 12.12% |
| OC1CCCOC12CCN(CCCOc1ccccc1F)CC2 (stereo not drawn) | 114.2% |

| SMILES | Percent Effect |
| --- | --- |
| O=C(c1cccs1)N1CCc2ncnc(C3CCOC3)c2CC1 (stereo not drawn) | -39.43% |
| O=C(NCc1nnc2n1CCCCC2)N(Cc1ccncc1)C1CC1 | -19.08% |
| CCCn1cnnc1CNC(=O)CC1C(=O)NCCN1CC=C(C)C (stereo not drawn) | 0.5151% |
| O=C(O)[C@@H]1CN(Cc2nc3ncccn3n2)C[C@H]1c1cccc(F)c1 | 4.961% |
| CN1CCC(NC(=O)NCCNc2ccccn2)CC1 | 10.59% |
| COc1ccc(CNC(=O)NCc2nc(C)c(C)s2)cn1 | -2.055% |
| Cc1cc(C)n(C2CN(C(=O)Cn3c(C)cc(=O)c4ccccc43)C2)n1 | 17.29% |
| Cc1ccsc1-c1nc(CN(C)Cc2noc(C(C)C)n2)c(C)o1 | 10.67% |
| COCCNC(=O)N1CCN(C(C)C(=O)NC2CCCC2)CC1 (stereo not drawn) | -10.58% |
| Cc1nc2c(C(=O)N[C@H]3C[C@H]4CN(C)CCN4C3)cccc2[nH]1 | 8.866% |
| CC(C)N1CCC(N2CCCC(C(=O)NCC3(C)COC3)C2)CC1 (stereo not drawn) | -5.464% |
| Cc1ccccc1C(NC(=O)CNC(=O)c1ccoc1C)C(C)C (stereo not drawn) | -4.038% |
| CN(C)c1ccc(NC(=O)N2CCCC2c2ccsc2)cn1 (stereo not drawn) | 11.58% |
| Cn1ncc2c(=O)[nH]c(N3CCN(C(=O)c4ccsc4)CC3)nc21 | 8.888% |
| Cc1nc(CN2CCC3(CCN(Cc4cnn(C)c4)C3)C2=O)cs1 (stereo not drawn) | 104.5% |
| O=C(O)c1ccccc1-n1cc(CN2CCC(c3cc[nH]n3)C2)cn1 (stereo not drawn) | 122.2% |
| CC(OCC1CC1)C(=O)NCc1cccc(CN2CCCC2=O)c1 (stereo not drawn) | 3.012% |
| O=C(Cc1c[nH]c(=O)[nH]c1=O)N1CCCCC1CCc1cccc(O)c1 (stereo not drawn) | 2.49% |
| Cc1nc2c(c(N[C@H](C(N)=O)C(C)C)n1)Cc1ccccc1OC2 | 105% |
| Cc1nc(N2CCCC2)ncc1-c1cc(O)nc(N2CCCC2)n1 | 3.993% |
| N#Cc1ccc(OC2CCN(C(=O)c3ccc4c(c3)OCO4)CC2)nc1 | -4.84% |
| CO[C@@H]1CCN(c2nnc(C)s2)C[C@@H]1Cc1ccccc1.O=C(O)C(F)(F)F | 97% |

| SMILES | Percent Effect |
| --- | --- |
| O=C(c1c2c(N3CCCC3)ncnc2n2ccccc12)N1CCOCC1 | -6.579% |
| Cc1cccc(CN2C[C@H]3OC(=O)N(CCCN4CCOCC4)[C@H]3C2)n1 | -5.32% |
| O=C(O)C(F)(F)F.O=S1(=O)NC[C@H]2CCN(Cc3ccccc3)CC[C@H]21 | -3.468% |
| Cc1nc(CN2CCC3(CC2)NC(=O)CC3c2cccnc2)cs1 (stereo not drawn) | 101% |
| N#CCCN(C(=O)CN1CCCC1c1ccsc1)c1ccccc1F (stereo not drawn) | -4.506% |
| CC(C)c1noc(CCC(=O)NCC(c2ccco2)N2CCCC2)n1 (stereo not drawn) | -11.99% |
| CC(C)Nc1n[nH]c2nc(C3CCN(C(=O)c4ccccn4)C3)ccc12 (stereo not drawn) | 75.7% |
| COc1ccc(Br)cc1CN(C)c1nc2c(cnn2C)c(=O)[nH]1 | -19.59% |
| CC(NS(N)(=O)=O)c1ccc(OCc2ccc(F)cc2)cc1 (stereo not drawn) | 111.6% |
| O=C(c1cnn(-c2ccccc2Cl)c1)N1CCN(CCO)CC1 | 103.1% |
| Cc1cccc2c1nc1n2[C@@H](CNC(=O)c2cncnc2)COC1 | -4.11% |
| CCN(C(=O)c1ccc(-c2ccccc2)nc1C)C1CC(=O)NC1=O (stereo not drawn) | 2.82% |
| Nc1cc(-c2c[nH]nc2C2CCCCN2C(=O)C2CCCC2)ccn1 (stereo not drawn) | 118.9% |
| O=c1[nH]c2nc(NC3CC3)ncc2c(=O)n1-c1ccc(F)cc1 | 8.247% |
| COc1ccc(CNC(=O)NC2CCC(O)CC2)c(C(F)(F)F)c1 (stereo not drawn) | 20.35% |
| CC(C)(C)OC(=O)NCC1CCCCN1Cc1ccccn1 (stereo not drawn) | 1.475% |
| Cn1cccc1C(=O)N1CCCCC1c1[nH]ncc1S(C)(=O)=O (stereo not drawn) | 102.3% |
| Cc1cc(CN2C[C@H]3CCC[C@@]3(COCC(=O)N3CCCC3)C2)no1 | -8.943% |
| N#CCCN(CC1CCOC1)Cn1ccc(-c2cccs2)n1 (stereo not drawn) | -0.2132% |
| O=C(Nc1ccc2c(c1)OCCO2)N1CCCN(Cc2cccs2)CC1 | -12.77% |
